These results are taken from PubChem BioAssay (NCATS).

The nature of the assay: qHTS drug screen for cell cycle checkpoint inhibitors in PARPi-resistant BRCA-mutant ovarian cancer cell lines. (AID 1963452). The settings on record: PEO1/OlaR viability, CellTiter-Glo luminescence, 96 h; measured here: PEO4 Z-AUC; stronger effect = lower value. In short, it runs like this: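 PEO1, PEO4 and PEO1/OlaR ovarian cancer cells, 600 per well, exposed 96 h at 37C to a dilution series. Viability read by CellTiter-Glo luminescence, normalized to DMSO and empty wells; activity summarized as Z-AUC.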
In general terms: qHTS replaces the single test concentration by a dilution series.
For `CCc1cccc2c3c([nH]c12)C(CC)(CC(=O)O)OCC3` (stereo unspecified), the Z-AUC is 0.882.

Turning to `CC#C[C@]1(O)CC[C@H]2[C@@H]3CCC4=CC(=O)CCC4=C3[C@@H](c3ccc(N(C)C)cc3)C[C@@]21C`, the Z-AUC was 0.142.

Take `CN(C)c1nc(N(C)C)nc(N(C)C)n1`: the Z-AUC was found to be 0.807.

Consider `CS(=O)(=O)CCNCc1ccc(-c2ccc3ncnc(Nc4ccc(OCc5cccc(F)c5)c(Cl)c4)c3c2)o1`, for which the Z-AUC stood at 0.473.

With `Cn1c(=O)c2c(ncn2C)n(C)c1=O`, the Z-AUC stood at 1.21.

In the case of `CN1CCC(=C2c3ccccc3CC(=O)c3sccc32)CC1`, the Z-AUC was determined as 0.927.

Regarding `C[C@](N)(Cc1ccc(O)c(O)c1)C(=O)O`, the Z-AUC was found to be 1.22.

As to `CC[C@@]1(O)C(=O)OCc2c1cc1n(c2=O)Cc2cc3c(CN(C)C)c(O)ccc3nc2-1`, the Z-AUC is -0.128.

In the case of `NC(=O)NO`, the Z-AUC was found to be 0.874.

As to `O=c1[nH]cc(F)c(=O)[nH]1`, the Z-AUC stood at 0.136.

Regarding `NC12CC3CC(CC(C3)C1)C2`, the Z-AUC is 0.463.

For the compound `Cn1cnc2c1c(=O)[nH]c(=O)n2C`, the Z-AUC was -0.709.

As to `CC(C)(Oc1ccc(C2CC2(Cl)Cl)cc1)C(=O)O` (stereo unspecified), the Z-AUC was -0.292.

Take `CN1C2CCC1CC(OC(=O)C(CO)c1ccccc1)C2` (stereo unspecified): the Z-AUC is -0.0914.

Consider `CN(C)C(=O)C(CCN1CCC(O)(c2ccc(Cl)cc2)CC1)(c1ccccc1)c1ccccc1`, for which the Z-AUC is -0.794.

Regarding `CC(=O)OCC(CCn1cnc2cnc(N)nc21)COC(C)=O`, the Z-AUC turned out to be 1.62.

`O=C(Nc1ccc([N+](=O)[O-])cc1Cl)c1cc(Cl)ccc1O`: the Z-AUC was -1.03.

Regarding `COc1cc2c(c(OC)c1OC)-c1ccc(OC)c(=O)cc1[C@@H](NC(C)=O)CC2`, the Z-AUC is -1.62.

With `NCCCCCC(=O)O`, the Z-AUC came to 1.26.

On to `COC(=O)Nc1nc2ccc(C(=O)c3cccs3)cc2[nH]1`, for which the Z-AUC is -1.92.

As to `CC(C)Cc1ccc(C(C)C(=O)O)cc1` (stereo unspecified), the Z-AUC came to 1.2.
